Data as given in PubChem BioAssay (NCATS).
Records with an inconclusive call do not appear. Active and inactive are the calls of the source. The call rests on the fitted dose curve; in most records, active means well fitted inhibition curve with a large enough effect; inconclusive means small, poorly fitted or top-dose-only effect; inactive means flat fitted curve, though single readings scatter.

Test system: CRL-7250
Experiment: qHTS assay to identify novel small-molecules to repurpose for Merkel cell carcinoma treatment (AID 1296009); further: nearly all actives have a fitted effect of over 60% in size
Details: MCC and control cell lines, CellTiter-Glo viability, 72 h; at 44.8 µM (top of the series) unless noted
Procedure, shortened: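 Cells were incubated with compound for 72 hr at 37 degree celsius before CellTiter-Glo addition. Luminescence was normalized with no-cell wells as full cytotoxicity and DMSO as baseline.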

Structure (SMILES)	outcome
CC(C)N(CCC(C(N)=O)(c1ccccc1)c1ccccn1)C(C)C (stereo unspecified)	inactive
C[C@]12CC[C@@H]3c4ccc(OC(=O)N(CCCl)CCCl)cc4CC[C@H]3[C@@H]1CC[C@@H]2OP(=O)(O)O	inactive
COC(=O)[C@@H](N)CCCN/C(N)=N/[N+](=O)[O-]	inactive
O=C(O)CCCc1ccc(N(CCCl)CCCl)cc1	inactive
NNc1ccccc1	inactive
CCc1cc2c(s1)-n1c(C)nnc1CN=C2c1ccccc1Cl	inactive
NC(=O)c1cc([N+](=O)[O-])cc([N+](=O)[O-])c1	inactive
C[N+]1(CCF)[C@@H]2CC[C@H]1CC(OC(=O)C(O)(c1ccccc1)c1ccccc1)C2 (stereo partly specified)	inactive
CC(C)(C)NCC(O)c1cc(Cl)c(N)c(C(F)(F)F)c1 (stereo unspecified)	inactive
C=CCN1C[C@H](C)N([C@H](c2ccc(C(=O)N(CC)CC)cc2)c2cccc(OC)c2)C[C@H]1C	inactive
CCCCCCCCCC(=O)O[C@H]1CC[C@H]2[C@@H]3CCC4=CC(=O)CC[C@@H]4[C@H]3CC[C@]12C	inactive
CC(NC(C)(C)C)C(=O)c1cccc(Cl)c1 (stereo unspecified)	inactive
CC(=O)OCC1=C(C(=O)O)N2C(=O)[C@@H](N)[C@H]2SC1	inactive
COc1ccc2c3c1O[C@H]1[C@H](O)CC[C@H]4[C@@H](C2)N(C)CC[C@@]341	inactive [at 92 µM]
CN1CC[C@]23c4c5ccc(O)c4O[C@H]2[C@@H](O)CC[C@H]3[C@H]1C5	inactive [at 92 µM]
CCOC(=O)CC(SP(=S)(OC)OC)C(=O)OCC (stereo unspecified)	inactive
